From PubChem BioAssay
The entries come from a sample that favours hits as a whole.
Pf Dd2 inh: Plasmodium falciparum Dd2 growth inhibition; P. falciparum Dd2 growth, SYBR Green, 72 h; Potency, µM (series often up to 28.9 µM), without a hit: at the highest dose activity, negative = inhibition, hits mostly inhibitors; hit rate 4.3% among 120,000; active = well fitted inhibition curve with a large enough effect;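 note: plate controls were DMSO vehicle for no effect and reference drug for full effect; nearly all actives have a fitted effect of over 65% in size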
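Readout: SYBR Green fluorescence, 485 nm excitation, 535 nm emission, after ~16 h lysis at 37C. Before that, Dd2-infected red cells (2.5% hematocrit) grew 72 h with compound, 29 uM top final concentration.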
* = called active by the depositor; i = inactive; [ ] = dose if it differs, or a comment. Potency is the fitted concentration of half-maximal effect.

SMILES	Pf Dd2 inh
O=C(Nc1ccccc1)N1CCC(Oc2ccccc2-c2nc(-c3cnccn3)no2)C1 (stereo not drawn)	i
CN(C)CCN(C)C[C@H]1CN2CC[C@H]1C[C@@H]2CNC(=O)c1ccc(N(C)C)cc1	14%[44.1 µM]
CCOC(=O)c1cnc2c(ccc3ccccc32)c1Nc1ccccc1OCC	30%
CCC1Oc2ccc(NC(=O)c3ccccc3F)cc2CN(CCc2ccc(OC)c(OC)c2)C1=O (stereo not drawn)	1.8µM*
COc1ccc(C(=O)NCC(c2ccc(N(C)C)cc2)N2CCOCC2)cc1 (stereo not drawn)	46%
C=CCc1ccccc1OCCN(C)Cc1ccccc1C(=O)O	5%
O=C1NCCCCCCN(C(=O)c2cccnc2)[C@H]2C[C@H](c3nc(Cc4ccccc4)no3)C[C@@H]12	i
Cc1nc(CC(=O)N2CCC3(CCCN(Cc4ccccc4F)C3=O)C2)cs1 (stereo not drawn)	15%
COc1cccc(N2CCN(S(=O)(=O)c3cc(-c4cc(C)no4)ccc3C)CC2)c1	i
NCc1ccccc1-c1cccc(Cl)c1	8.9µM*
O=C(NC1C[C@H]2CC[C@@H](C1)N2C(=O)C1CCC1)c1ccncc1 (stereo partly drawn)	3%
Cc1nnc2n1CCC(NC(=O)CCc1c[nH]c3ccccc13)CC2 (stereo not drawn)	36%
O=C(NCc1cccnc1)c1c(OCC2CC2)cc(=O)n2c1CCOCC2	12%
O=C(Nc1ccc2c(c1)C(=O)N1CCC[C@H]1C(=O)N2)c1n[nH]c2c1CCC2	i
Cc1nc(CN2CCN(c3ncc(F)c(N(C)C)n3)CC2)cs1	i
CN(C)Cc1cn2c(=O)n(C)cc(-c3ccc(O)c(F)c3)c2n1	i
CN(C(=O)Cn1ccn2nc3c(c2c1=O)CCCC3)C1CCCCC1	-7%
COc1ccc(CCCC(=O)N2CCC3(CCCNC3)C2)cc1 (stereo not drawn)	-8%
CCN(CC)CC[C@H]1CN(C(=O)C2CC2)CC[C@H]1CC(=O)O	58%[44.1 µM]
Cc1ncccc1C(=O)N1CCC(N2C(=O)C3(CCCC3)C2c2scnc2C)CC1 (stereo not drawn)	9%
COCCNC(=O)C[C@@H]1C[C@@H](C(C)C)[C@H](CNC(=O)CCC(=O)O)C=C1C	5%[44.1 µM]
COc1ccc(CC(=O)N2CCC(c3n[nH]c(=O)n3-c3ccccc3)CC2)cc1	-16%
CCOC(=O)C1=C(CN2CCN(c3ccc(OC)cc3)CC2)NC(=O)NC1c1ccc(Cl)cc1 (stereo not drawn)	-16%
O=C(CN1C(=O)CNC1=O)NCCc1noc(-c2ccccc2)n1	-5%
CO[C@H]1C(=O)N(C2CCN(C(=O)c3cc(C)nn3C)CC2)[C@H]1c1ccncc1	17%
SMILES	Pf Dd2 inh
CCNC(=O)N(C1CC1)C1CCOC2(CCN(C(=O)NCc3ccccc3)CC2)C1 (stereo not drawn)	2%
O=C(Nc1cccc2ccccc12)O[C@@H]1CO[C@H]2[C@@H]1OC[C@@H]2NC(=O)C1CCC1	17%[44.1 µM]
Cc1ccc(-n2c(C3CCN(C(=O)COc4ccc(F)cc4)CC3)n[nH]c2=O)cc1	-15%
CN(Cc1ccccc1)Cc1cn(C[C@H]2CC3CCN2C[C@@H]3C(=O)NC2CC2)nn1 (stereo partly drawn)	i
CCCc1ccc(S(=O)(=O)N2CCC(c3nnc(-c4cccc(C)c4)o3)CC2)cc1	11µM*
COc1ccc(C2CC(=O)c3c([nH]c(C(=O)OC4CCCCCC4)c3C)C2)cc1OC (stereo not drawn)	10µM*
N#Cc1cccc(-c2cn3c(n2)N(C(=O)c2cccnc2)CCC3)c1	i
O=C(Nc1ccc(Cl)cc1)c1nc2c(o1)CCN(Cc1ccccc1)CC2	i
Cc1cccc(NC(=O)C2CCN(c3cn[nH]c(=O)c3)C2)c1 (stereo not drawn)	0%
COc1ccc(C(=O)Nc2ccc3c(N4CCCCC4)ncnc3c2)cc1	-22%
Cc1ccccc1NC(=O)Cn1c(=O)n(Cc2ccccc2)c(=O)c2c(C)c(C)sc21	18%
CC(O)CN1CC2(CCC1=O)CCN(CCCn1ccnc1)CC2 (stereo not drawn)	0%
CCOC(=O)C1(Cc2ccc(Cl)cc2)CCN(Cc2ccc(OC)cc2O)CC1	0.089µM*
O=C(c1ccc(C2CCNC2)cc1)N(Cc1ccccc1)CC1CCC1 (stereo not drawn)	13µM*
COc1ccc(C(=O)N2CCC3(CC2)OCC(C(=O)NCC(C)C)N3C(=O)c2ccc(C)cc2)cc1 (stereo not drawn)	i
Cc1oc(-c2ccccc2)nc1Cn1c(=O)cc(-c2ccccc2)c2c(C)nn(C)c21	10µM*
COCCOC1CCN(C(=O)CCc2cccc(OC)c2)CC1	27%
COc1ccc(C(=O)N[C@@H]2CN(c3ncccn3)C[C@H]2CN(C)C)c(OC)c1	23%
Cc1ccc(CNC(=O)C2CCN(C(=O)N3CC4CC(C3)[C@H]3CCCC(=O)N3C4)CC2)o1 (stereo partly drawn)	i
CCOC(=O)N1CCc2c(sc3c2c(=O)n(Cc2ccccc2)c(=O)n3Cc2c(F)cccc2Cl)C1	3.2µM*
COc1ccc(CN2CCc3oc(C)c(C(=O)N4CCOCC4)c3C2)cc1	i
O=C(c1ccc2c(c1)N(Cc1cccc(Cl)c1)C(=O)c1ccccc1S2(=O)=O)N1CCCCC1	-11%
COc1ccc(C(=O)N2CCC(c3n[nH]c(=O)n3Cc3ccc(F)cc3)CC2)c(C)c1	-16%
CN1CCN(c2nc3c(c(=O)[nH]2)CCN(Cc2ccc4cc[nH]c4c2)CC3)CC1	i[5.79 µM]
CCCNC(=O)CCc1ccnc(N2CCOCC2)c1	16%
SMILES	Pf Dd2 inh
COC(=O)c1cc2n(n1)CCN(C(=O)c1cc(-c3ccccc3O)n[nH]1)C2	-7%
COc1ccc(-c2nc(C(C)C)nc3c2CN([S+](=O)([O-])c2cccs2)CC3)cc1	5µM*
CCc1noc(-c2cn(C3CCN(C(=O)c4ccc(OC(F)(F)F)cc4)C3)nn2)n1 (stereo not drawn)	i
Cc1ccc2nc(CO[C@H]3CN(Cc4ccc(C(F)(F)F)cc4)C[C@H]3F)[nH]c2c1	8.9µM*
CCCn1c(C)c(CC(=O)NCC2COCCO2)c2c1CC(C)(C)CC2=O (stereo not drawn)	-12%
CC1(C)C(=O)N(Cc2ccccc2F)[C@H]2CN(Cc3ccc4[nH]ccc4c3)C[C@@H]2[S+]1(=O)[O-]	i
COc1ccc(-c2noc([C@@H]3CCCN3C(=O)CCc3ccccc3)n2)cc1OC	i
COc1cccc(CN2CCN(c3nc4c(s3)c(C)nn4C)CC2=O)c1	-12%
COCCN1CCCC2(CCN(C(=O)c3ccccc3)C2)C1 (stereo not drawn)	-10%
COCCOc1cc(-c2noc([C@@H]3CCCN3C3CCN(C)CC3)n2)ccn1	1%[44.1 µM]
CN(Cc1ccc(-c2ccccc2)cc1)C(=O)Cc1ccccn1	i
NC1(C(=O)N2CCOC(CC(c3ccccc3)c3ccccc3)C2)CC1 (stereo not drawn)	10µM*
Cc1ccc(-c2ccc3nnc(CNC(=O)Cc4ccccc4Cl)n3n2)cc1C	i
CN1CCOc2c(C(=O)NCc3cccnc3)cc(-c3ccc(CO)cc3)cc21	-9%[44.1 µM]
CCc1cc(=O)n(CC(=O)Nc2ccccc2OC)c(N2CCOCC2)n1	11µM*
CCOC(=O)c1cc(-c2ccccc2)n(CCC(=O)NCc2ccccc2Cl)c1C	i
O=C(c1ccccc1Br)N1CCCN(C(=O)C2CC2)c2ccccc21	-23%
Cc1ccc(NC(=O)N2CCC(Oc3ncccc3C(=O)N3CCOCC3)C2)cc1F (stereo not drawn)	9%
O=S(=O)(c1cnc[nH]1)N1CCC(c2nc(-c3ccccc3)no2)C1 (stereo not drawn)	7%[5.79 µM]
